Records with an inconclusive call do not appear. The source made the active and inactive calls. Calls follow the shape of the dose curve; as a rule, active = well fitted curve in the direction sought with a large enough effect in the repeat runs; inconclusive = weak or mixed curves; inactive = no such curve, though single readings can be large; an effect the other way counts as inactive or inconclusive.
What was measured:
[1] = A CellTox Green Cytotoxicity Assay to monitor cytotoxicity in HEK293 cells - 8 hour (AID 1224884); also: nearly all actives have a fitted effect of over 35% in size; also: potency is read from the fitted curve at half-maximal effect
In short: (§1)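 Cytotoxicity was tracked continuously in HEK293 cells by a DNA-binding dye excluded from viable cells. Compounds were transferred in DMSO 5 h after seeding; fluorescence was recorded at intervals up to 40 h.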

[2] = qHTS RealTime-Glo MT Cell Viability Assay in HepG2 cells - 16 hour (AID 1224885); also: nearly all actives have a fitted effect of over 50% in size; also: potency is read from the fitted curve at half-maximal effect
In short: (§2)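 Cells + NanoLuc/prosubstrate dispensed (600 cells/well) → 5 h at 37 C/5% CO2 → compounds in DMSO transferred → 40 h incubation at 37 C, luminescence read at 0, 8, 16, 24, 32, 40 h.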

[3] = qHTS RealTime-Glo MT Cell Viability Assay in HEK293 cells - 24 hour (AID 1224886); also: nearly all actives have a fitted effect of over 50% in size; also: potency is read from the fitted curve at half-maximal effect
In short: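 Tox21 10K qHTS, HEK293, 600 cells/well, RealTime-Glo reagent co-dispensed with cells; 5 h preincubation, compound by pintool, 37 C, luminescence at 0–40 h.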

[4] = qHTS RealTime-Glo MT Cell Viability Assay in HEK293 cells - 8 hour (AID 1224887); also: nearly all actives have a fitted effect of over 50% in size; also: potency is read from the fitted curve at half-maximal effect
In short: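 Nonlytic bioluminescent viability monitoring. HEK293 at 600 cells/well with reagent; 5 h settle; compound transfer by pintool; plates held at 37 C and read at set time points.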

[5] = A CellTox Green Cytotoxicity Assay to monitor cytotoxicity in HEK293 cells - 16 hour (AID 1224888); also: nearly all actives have a fitted effect of over 35% in size; also: potency is read from the fitted curve at half-maximal effect
In short: as §1

[6] = qHTS RealTime-Glo MT Cell Viability Assay in HepG2 cells - 0 hour (AID 1224889); also: nearly all actives have a fitted effect of over 50% in size
In short: as §2

[7] = A CellTox Green Cytotoxicity Assay to monitor cytotoxicity in HepG2 cells - 8 hour (AID 1224890); also: nearly all actives have a fitted effect of over 45% in size; also: potency is read from the fitted curve at half-maximal effect
In short: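 Real-time, homogeneous cytotoxicity readout: dead-cell DNA staining by CellTox Green in HepG2 monolayers, fluorescence measured at timed intervals up to 40 h of continuous compound exposure.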

[8] = qHTS assay to identify small molecule antagonists of the estrogen receptor alpha (ER-alpha) signaling pathway using the BG1 cell line in the presence of 0.1 nM 17-beta-estradiol - cell viability counter screen (AID 1259241); also: nearly all actives have a fitted effect of over 40% in size
In short: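 CellTiter-Fluor read (30 min, 37C) on ER-alpha/ERE-luc VM7Luc4E2 cells; 22 hr compound treatment; agonist 0.1 nM E2 final; same-well multiplex.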

[9] = qHTS assay to identify small molecule antagonists of the androgen receptor (AR) signaling pathway using the MDA cell line in the presence of 0.5 nM R1881 - cell viability counter screen (AID 1259242); also: nearly all actives have a fitted effect of over 45% in size; also: potency is read from the fitted curve at half-maximal effect
In short: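 Cytotoxicity toward MDA-kb2 cells is measured by CellTiter-Fluor live-cell protease fluorescence after 16 hr compound exposure at 37C in the presence of 0.5 nM R1881 stimulator.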

Measured: Potency

CC1CCCCN1CCCOC(=O)c1ccc(OC2CCCCC2)cc1 (stereo not given)
inactive: [1] | [2] | [5] | [6] | [7] | [8]
active: [3] 16.9 µM | [4] 10.7 µM

COc1cccc(O)c1
inactive: [1] | [2] | [3] | [4] | [5] | [6] | [7] | [8] | [9]

ClC/C=C\CCl
inactive: [1] | [2] | [3] | [4] | [5] | [6] | [7] | [8] | [9]

Cn1cnc2ncnc(N)c21
inactive: [1] | [2] | [3] | [4] | [5] | [6] | [7] | [8] | [9]

C=CC(C)C#N (stereo not given)
inactive: [1] | [2] | [3] | [4] | [5] | [6] | [7] | [8] | [9]

CN1CN(C)CN(C)C1
inactive: [1] | [2] | [3] | [4] | [5] | [6] | [7] | [8] | [9]

Clc1nc2ccccc2s1
inactive: [1] | [2] | [3] | [4] | [5] | [6] | [7] | [8] | [9]

O=C1OC(=O)c2cccc3cccc1c23
inactive: [1] | [2] | [3] | [4] | [5] | [6] | [7] | [8] | [9]

CCCCCCCC/C=C/CCCOC(C)=O
inactive: [1] | [2] | [3] | [4] | [5] | [6] | [7] | [8] | [9]

C1CC(COCC2CO2)CCC1COCC1CO1 (stereo not given)
inactive: [1] | [2] | [3] | [4] | [5] | [6] | [7] | [8] | [9]

COc1ccc(C#N)cc1
inactive: [1] | [2] | [3] | [4] | [5] | [6] | [7] | [8] | [9]

CCNc1nc(NC(C)CC)nc(OC)n1 (stereo not given)
inactive: [1] | [2] | [3] | [4] | [5] | [6] | [7] | [8] | [9]

CCOC(=O)CN
inactive: [1] | [2] | [3] | [4] | [5] | [6] | [7] | [8] | [9]

CC=O
active: [1] 57.5 µM | [2] 51.3 µM | [3] 0.575 µM | [5] 57.5 µM | [7] 57.5 µM | [9] 32 µM
inactive: [4] | [6] | [8]

CCc1c(C(=O)O)c(=O)cnn1-c1ccc(Cl)cc1
inactive: [1] | [2] | [3] | [4] | [5] | [6] | [7] | [8] | [9]

Oc1c(Br)cc(Br)c2cccnc12
inactive: [1] | [2] | [3] | [4] | [5] | [6] | [7] | [8] | [9]

CC(C)=C1CC[C@@H](C)CC1=O
inactive: [1] | [2] | [3] | [4] | [5] | [6] | [7] | [8] | [9]

CC(C)=CC1CC(C)CCO1 (stereo not given)
inactive: [1] | [2] | [3] | [4] | [5] | [6] | [7] | [8] | [9]

C=CC(=C)CCC=C(C)C
inactive: [1] | [2] | [3] | [4] | [5] | [6] | [7] | [8] | [9]

CCCCCCCC/C=C\CCCCCCCC(=O)OCCOC(=O)CCCCCCC/C=C\CCCCCCCC
active: [4] 20.2 µM
inactive: [1] | [2] | [3] | [5] | [6] | [7] | [8] | [9]

CC(C)c1ccccc1N
inactive: [1] | [2] | [3] | [4] | [5] | [6] | [7] | [8] | [9]

COC(=O)[C@]1(C)CCC[C@@]2(C)[C@H]1CC=C1C=C(C(C)C)CC[C@@H]12
active: [1] 38.9 µM | [5] 38.9 µM | [7] 38.9 µM
inactive: [2] | [3] | [4] | [6] | [8] | [9]

CCc1cccc(CC)c1N(COC)C(=O)CS(=O)(=O)O
inactive: [1] | [2] | [3] | [4] | [5] | [6] | [7] | [8] | [9]

CC(=O)Nc1ccc(O)cc1
inactive: [1] | [2] | [3] | [4] | [5] | [6] | [7] | [8] | [9]

Reference: PubChem BioAssay (Tox21)
